Measurements taken from ChEMBL document CHEMBL4513146, “CO-ADD screening of Karazin Kharkiv National University (Ukraine) compounds”.
Measured potencies and affinities stand elsewhere.

System: Staphylococcus aureus
Settings: Concentration 32 ug.mL-1;; ASSAY_TEST Inhibition of Bacterial Growth; detection method Absorption (OD600); MEDIA CAMHB; plate type 384well; NBS; CORNING #3640; time 18 hr

Q: How did the Inhibition turn out when CC(C)Cn1c(=O)c2sccc2n2c(=O)n(Cc3cccc(Br)c3)nc12 was run?
A: Its Inhibition is 8.88%.

Q: How did the Inhibition turn out when O=S(=O)(c1cccn2cnnc12)N(Cc1ccccc1F)c1ccc(F)c(F)c1 was run?
A: The Inhibition was -22.58%.

Q: COC(=O)c1ccc(NC(=O)CSc2nnc3ccc(C(=O)Nc4cccc(F)c4)cn23)cc1 was tested. Which Inhibition did it give?
A: Its Inhibition is 19.46%.

Q: Which Inhibition does the source give for COc1cccc(Oc2nccn3c(=O)n(CC(=O)Nc4ccc5c(c4)OCO5)nc23)c1 here?
A: The Inhibition was 9.63%.

Q: Which Inhibition does the source give for Cc1ccc(Oc2nccn3c(=O)n(CC(=O)NCc4cccs4)nc23)cc1 here?
A: The Inhibition was 11.07%.

Q: With CSc1cccc(NC(=O)Cn2nc3c(Sc4ccc(C)cc4C)nccn3c2=O)c1 as the compound, how does the Inhibition read?
A: The Inhibition was -13.41%.

Q: For Cc1cccc(CN(c2ccc(C(C)C)cc2)S(=O)(=O)c2cccn3c(C)nnc23)c1, which Inhibition is on record?
A: Its Inhibition is 5.76%.

Q: Cc1cccc(NC(=O)c2ccc3nn(CC(=O)N4CCc5ccccc5C4)c(=O)n3c2)c1 was tested. Which Inhibition did it give?
A: Its Inhibition is -5.11%.

Q: How did the Inhibition turn out when Cc1ccc(-c2ccc3nn(Cc4nc(-c5ccc(Cl)cc5)no4)c(=O)n3n2)cc1C was run?
A: The Inhibition was 0%.

Q: With O=C(Cn1nc2n(CCc3ccccc3)c(=O)c3ccccc3n2c1=O)Nc1ccc2c(c1)OCO2 as the compound, how does the Inhibition read?
A: Its Inhibition is -2.08%.

Q: How did the Inhibition turn out when Cc1cc(C)c(NC(=O)Cn2nc3c(SC4CCCCC4)nccn3c2=O)c(C)c1 was run?
A: The Inhibition was 12.7%.

Q: Which Inhibition does the source give for O=C(CCc1nnc2c3cc(-c4ccc(Cl)cc4)nn3ccn12)N1CCN(c2ccccn2)CC1 here?
A: Its Inhibition is 5.65%.

Q: For COc1cc(OC)c(NC(=O)Cn2nc3ccc(SC4CCCCC4)nn3c2=O)cc1Cl, which Inhibition is on record?
A: The Inhibition was 7.67%.

Q: With O=C(Cn1nc2ccc(-c3ccccc3)nn2c1=O)Nc1ccc(F)c(Cl)c1 as the compound, how does the Inhibition read?
A: Its Inhibition is 7.52%.

Q: Which Inhibition does the source give for O=C(CSc1nnc2c3cc(-c4ccc(F)cc4)nn3ccn12)NCc1ccccc1Cl here?
A: Its Inhibition is 1.62%.

Q: For CCOc1ccc(NC(=O)Cn2nc3c4cc(-c5ccc(Cl)cc5)nn4ccn3c2=O)cc1, which Inhibition is on record?
A: Its Inhibition is 0.29%.

Q: For O=c1c2nnc(SCc3ccccc3F)n2ccn1-c1ccc(F)cc1, which Inhibition is on record?
A: The Inhibition was 19.41%.

Q: With COc1cccc(Oc2nccn3c(=O)n(CC(=O)Nc4ccc(OC)c(Cl)c4)nc23)c1 as the compound, how does the Inhibition read?
A: Its Inhibition is 8.12%.

Q: Cc1cccc(NC(=O)Cn2nc3ccc(-c4ccc(C)c(C)c4)nn3c2=O)c1 was tested. Which Inhibition did it give?
A: Its Inhibition is -13.22%.

Q: How did the Inhibition turn out when O=C(CCc1nnc2c(N3CCCCC3)nc3ccccc3n12)NCc1ccc(Br)cc1 was run?
A: The Inhibition was 2.96%.

Q: Which Inhibition does the source give for CCOc1ccccc1NC(=O)Cn1nc2c3cc(-c4ccc(OC)cc4)nn3ccn2c1=O here?
A: Its Inhibition is 2.23%.

Q: Which Inhibition does the source give for CCCc1nnc2c(=O)n(CC(=O)Nc3ccc(Cl)c(Cl)c3)c3ccccc3n12 here?
A: Its Inhibition is -1.25%.

Q: For Cc1ccc(-n2ccn3c(SC(C)C(=O)Nc4ccc5c(c4)OCCO5)nnc3c2=O)cc1C (stereo not given), which Inhibition is on record?
A: The Inhibition was 12.06%.

Q: With Cc1cc2nn(CC(=O)Nc3cc(F)ccc3C)c(=O)n2c(Nc2ccc(F)cc2)n1 as the compound, how does the Inhibition read?
A: Its Inhibition is 4.25%.

Q: CC(C)Cn1c(=O)c2ccc(C(=O)NC3CCCC3)cc2n2c(=O)n(CC(=O)NC3CCCCC3)nc12 was tested. Which Inhibition did it give?
A: Its Inhibition is -0.85%.

Q: COc1cc(NC(=O)Cn2nc3ccc(SC(C)C)nn3c2=O)cc(OC)c1 was tested. Which Inhibition did it give?
A: The Inhibition was -7.38%.

Q: Cc1ccc(NC(=O)Cn2nc3ccc(SC(C)C)nn3c2=O)cc1F was tested. Which Inhibition did it give?
A: The Inhibition was -3.37%.

Q: How did the Inhibition turn out when N#Cc1cccc(NC(=O)Cn2nc3c4cc(-c5ccc(Cl)cc5)nn4ccn3c2=O)c1 was run?
A: Its Inhibition is 2.28%.

Q: COc1cccc(-n2ccn3c(SCC(=O)c4ccc(F)cc4)nnc3c2=O)c1 was tested. Which Inhibition did it give?
A: Its Inhibition is 13.82%.

Q: How did the Inhibition turn out when O=C(CSc1nnc2c(=O)n(-c3ccccc3)ccn12)Nc1ccc(Cl)cc1 was run?
A: Its Inhibition is 3.58%.

Q: COc1ccccc1-n1ccn2c(SCc3ccc(Cl)cc3)nnc2c1=O was tested. Which Inhibition did it give?
A: The Inhibition was 7.4%.

Q: For COc1ccc(-c2cc3c4nn(CC(=O)Nc5c(C)cc(C)cc5C)c(=O)n4ccn3n2)cc1, which Inhibition is on record?
A: The Inhibition was 9.75%.

Q: How did the Inhibition turn out when COc1ccc(NC(=O)Cn2nc3nc(Nc4ccc(F)cc4)ccn3c2=O)cc1Cl was run?
A: Its Inhibition is 5.78%.

Q: For CCOc1ccc(NC(=O)Cn2nc3c(Sc4ccccc4)nccn3c2=O)cc1, which Inhibition is on record?
A: Its Inhibition is 1.52%.

Q: How did the Inhibition turn out when COc1cccc(CNC(=O)CSc2nnc3ccc(C(=O)Nc4cccc(F)c4)cn23)c1 was run?
A: The Inhibition was 9.49%.

Q: O=C(CSc1nnc2ccc(C(=O)NCc3ccccc3)cn12)Nc1ccccc1Br was tested. Which Inhibition did it give?
A: The Inhibition was 7.29%.

Q: For O=C(CCc1nnc2c3cc(-c4ccccc4)nn3ccn12)N1CCN(C(=O)c2ccco2)CC1, which Inhibition is on record?
A: The Inhibition was 7.4%.

Q: With CCOc1ccccc1NC(=O)Cn1nc2c(Sc3cccc(C)c3)nccn2c1=O as the compound, how does the Inhibition read?
A: The Inhibition was 3.15%.

Q: CC1CC(C)CN(c2nccn3c(=O)n(CC(=O)NCc4ccccc4Cl)nc23)C1 (stereo not given) was tested. Which Inhibition did it give?
A: Its Inhibition is 3.32%.

Q: How did the Inhibition turn out when CCc1nnc2ccc(S(=O)(=O)N(Cc3ccc(OC)cc3)c3ccc(F)cc3)cn12 was run?
A: Its Inhibition is 4.6%.

System: Escherichia coli
Settings: Concentration 32 ug.mL-1;; ASSAY_TEST Inhibition of Bacterial Growth; detection method Absorption (OD600); MEDIA CAMHB; plate type 384well; NBS; CORNING #3640; time 18 hr

Q: CC(C)Cn1c(=O)c2sccc2n2c(=O)n(Cc3cccc(Br)c3)nc12 was tested. Which Inhibition did it give?
A: Its Inhibition is -2.43%.

Q: Which Inhibition does the source give for O=S(=O)(c1cccn2cnnc12)N(Cc1ccccc1F)c1ccc(F)c(F)c1 here?
A: The Inhibition was 5.15%.

Q: How did the Inhibition turn out when COC(=O)c1ccc(NC(=O)CSc2nnc3ccc(C(=O)Nc4cccc(F)c4)cn23)cc1 was run?
A: Its Inhibition is -0.45%.

Q: COc1cccc(Oc2nccn3c(=O)n(CC(=O)Nc4ccc5c(c4)OCO5)nc23)c1 was tested. Which Inhibition did it give?
A: Its Inhibition is -4.07%.

Q: For Cc1ccc(Oc2nccn3c(=O)n(CC(=O)NCc4cccs4)nc23)cc1, which Inhibition is on record?
A: Its Inhibition is 1.37%.

Q: How did the Inhibition turn out when CSc1cccc(NC(=O)Cn2nc3c(Sc4ccc(C)cc4C)nccn3c2=O)c1 was run?
A: The Inhibition was -16.34%.

Q: With Cc1cccc(CN(c2ccc(C(C)C)cc2)S(=O)(=O)c2cccn3c(C)nnc23)c1 as the compound, how does the Inhibition read?
A: The Inhibition was -1.18%.

Q: Which Inhibition does the source give for Cc1cccc(NC(=O)c2ccc3nn(CC(=O)N4CCc5ccccc5C4)c(=O)n3c2)c1 here?
A: Its Inhibition is -8.84%.

Q: With Cc1ccc(-c2ccc3nn(Cc4nc(-c5ccc(Cl)cc5)no4)c(=O)n3n2)cc1C as the compound, how does the Inhibition read?
A: Its Inhibition is -6.42%.

Q: With O=C(Cn1nc2n(CCc3ccccc3)c(=O)c3ccccc3n2c1=O)Nc1ccc2c(c1)OCO2 as the compound, how does the Inhibition read?
A: The Inhibition was -8.34%.

Q: For Cc1cc(C)c(NC(=O)Cn2nc3c(SC4CCCCC4)nccn3c2=O)c(C)c1, which Inhibition is on record?
A: The Inhibition was -1.77%.

Q: O=C(CCc1nnc2c3cc(-c4ccc(Cl)cc4)nn3ccn12)N1CCN(c2ccccn2)CC1 was tested. Which Inhibition did it give?
A: Its Inhibition is -0.84%.

Q: COc1cc(OC)c(NC(=O)Cn2nc3ccc(SC4CCCCC4)nn3c2=O)cc1Cl was tested. Which Inhibition did it give?
A: The Inhibition was 5.95%.

Q: Which Inhibition does the source give for O=C(Cn1nc2ccc(-c3ccccc3)nn2c1=O)Nc1ccc(F)c(Cl)c1 here?
A: Its Inhibition is -1.06%.

Q: How did the Inhibition turn out when O=C(CSc1nnc2c3cc(-c4ccc(F)cc4)nn3ccn12)NCc1ccccc1Cl was run?
A: Its Inhibition is -6.39%.

Q: How did the Inhibition turn out when CCOc1ccc(NC(=O)Cn2nc3c4cc(-c5ccc(Cl)cc5)nn4ccn3c2=O)cc1 was run?
A: Its Inhibition is -4.33%.

Q: For O=c1c2nnc(SCc3ccccc3F)n2ccn1-c1ccc(F)cc1, which Inhibition is on record?
A: The Inhibition was -3.23%.

Q: COc1cccc(Oc2nccn3c(=O)n(CC(=O)Nc4ccc(OC)c(Cl)c4)nc23)c1 was tested. Which Inhibition did it give?
A: Its Inhibition is -5.35%.

Q: For Cc1cccc(NC(=O)Cn2nc3ccc(-c4ccc(C)c(C)c4)nn3c2=O)c1, which Inhibition is on record?
A: The Inhibition was -14.87%.

Q: O=C(CCc1nnc2c(N3CCCCC3)nc3ccccc3n12)NCc1ccc(Br)cc1 was tested. Which Inhibition did it give?
A: Its Inhibition is -5.93%.

Q: Which Inhibition does the source give for CCOc1ccccc1NC(=O)Cn1nc2c3cc(-c4ccc(OC)cc4)nn3ccn2c1=O here?
A: Its Inhibition is 5.35%.

Q: For CCCc1nnc2c(=O)n(CC(=O)Nc3ccc(Cl)c(Cl)c3)c3ccccc3n12, which Inhibition is on record?
A: The Inhibition was 0.68%.

Q: How did the Inhibition turn out when Cc1ccc(-n2ccn3c(SC(C)C(=O)Nc4ccc5c(c4)OCCO5)nnc3c2=O)cc1C (stereo not given) was run?
A: The Inhibition was -2.85%.

Q: With Cc1cc2nn(CC(=O)Nc3cc(F)ccc3C)c(=O)n2c(Nc2ccc(F)cc2)n1 as the compound, how does the Inhibition read?
A: Its Inhibition is -5.18%.

Q: How did the Inhibition turn out when CC(C)Cn1c(=O)c2ccc(C(=O)NC3CCCC3)cc2n2c(=O)n(CC(=O)NC3CCCCC3)nc12 was run?
A: Its Inhibition is -0.58%.

Q: How did the Inhibition turn out when COc1cc(NC(=O)Cn2nc3ccc(SC(C)C)nn3c2=O)cc(OC)c1 was run?
A: The Inhibition was -2.23%.

Q: For Cc1ccc(NC(=O)Cn2nc3ccc(SC(C)C)nn3c2=O)cc1F, which Inhibition is on record?
A: Its Inhibition is -1.63%.

Q: How did the Inhibition turn out when N#Cc1cccc(NC(=O)Cn2nc3c4cc(-c5ccc(Cl)cc5)nn4ccn3c2=O)c1 was run?
A: Its Inhibition is -5.31%.

Q: COc1cccc(-n2ccn3c(SCC(=O)c4ccc(F)cc4)nnc3c2=O)c1 was tested. Which Inhibition did it give?
A: The Inhibition was -3.39%.

Q: Which Inhibition does the source give for O=C(CSc1nnc2c(=O)n(-c3ccccc3)ccn12)Nc1ccc(Cl)cc1 here?
A: Its Inhibition is -4.07%.

Q: With COc1ccccc1-n1ccn2c(SCc3ccc(Cl)cc3)nnc2c1=O as the compound, how does the Inhibition read?
A: Its Inhibition is -9%.

Q: For COc1ccc(-c2cc3c4nn(CC(=O)Nc5c(C)cc(C)cc5C)c(=O)n4ccn3n2)cc1, which Inhibition is on record?
A: Its Inhibition is 4.81%.

Q: With COc1ccc(NC(=O)Cn2nc3nc(Nc4ccc(F)cc4)ccn3c2=O)cc1Cl as the compound, how does the Inhibition read?
A: The Inhibition was -9.75%.

Q: How did the Inhibition turn out when CCOc1ccc(NC(=O)Cn2nc3c(Sc4ccccc4)nccn3c2=O)cc1 was run?
A: Its Inhibition is -2.95%.

Q: With COc1cccc(CNC(=O)CSc2nnc3ccc(C(=O)Nc4cccc(F)c4)cn23)c1 as the compound, how does the Inhibition read?
A: Its Inhibition is -5.27%.

Q: For O=C(CSc1nnc2ccc(C(=O)NCc3ccccc3)cn12)Nc1ccccc1Br, which Inhibition is on record?
A: Its Inhibition is -1.34%.

Q: How did the Inhibition turn out when O=C(CCc1nnc2c3cc(-c4ccccc4)nn3ccn12)N1CCN(C(=O)c2ccco2)CC1 was run?
A: Its Inhibition is 0.93%.

Q: With CCOc1ccccc1NC(=O)Cn1nc2c(Sc3cccc(C)c3)nccn2c1=O as the compound, how does the Inhibition read?
A: Its Inhibition is -1.9%.

Q: How did the Inhibition turn out when CC1CC(C)CN(c2nccn3c(=O)n(CC(=O)NCc4ccccc4Cl)nc23)C1 (stereo not given) was run?
A: Its Inhibition is 2.48%.

Q: For CCc1nnc2ccc(S(=O)(=O)N(Cc3ccc(OC)cc3)c3ccc(F)cc3)cn12, which Inhibition is on record?
A: The Inhibition was -5.2%.
